Source: PubChem BioAssay (National Center for Advancing Translational Sciences (NCATS))
Pf growth 96h = inhibits malaria parasite growth, 96 h | P. falciparum luciferase reporter growth, 96 h | Potency, µM (highest dose often 28.7 µM), most hits filed as inhibitors | 6.9% of 320,000 active
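Two parasite generations (96 h, 37 C, 5% CO2) of compound exposure in infected erythrocytes (0.05% parasitemia, 2% hematocrit). Luciferase-reporter P. falciparum; decreased luminescence indicates inhibited growth, aimed at apicoplast-acting delayed death.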
NS1 inh = inhibitors of influenza NS1 protein function; 0.4% of 270,000 active; AID 2326; Potency, µM (titrated, usually from 46.1 µM); calls by dose curve; further: actives are rising curves; nearly all actives have a fitted effect of over 50% in size
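OD600 was taken as the measure of yeast growth restored by compound in an NS1-expressing S. cerevisiae strain. Cells had been washed out of glucose medium and diluted 1:100 into galactose -URA medium, pH 6.0.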
Pf growth 48h = P. falciparum growth inhibition at 48 hours (one generation); P. falciparum luciferase growth in erythrocytes, 48 h; 5.9% of 310,000 active; AID 504832; Potency, µM (titrated, usually from 28.7 µM), actives largely listed as inhibitors
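In quantitative HTS format, infected erythrocytes bearing luciferase-reporter parasites were treated for a single generation at 37 C. Luminescence after adding detection reagent served as the growth measure.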
HCV inh = HCV inhibition; Huh7.5.1 HCVcc-Cre infection, luciferase reporter, 44 h; Potency, µM (highest dose often 41.8 µM), most hits filed as inhibitors; 3.4% of 340,000 active; AID 651820
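After 44 h co-culture of compound, cells and HCVcc-Cre (~0.5 moi), substrate is added for 15 min at room temperature and luciferase measured over 15 sec. Cells were seeded at 1,000/well and pre-cultured 4 h.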
AMA1 RON2 block = inhibitors of Plasmodium falciparum AMA1-RON2 interaction; AlphaScreen AMA1-biotinylated RON2 peptide binding; Potency, µM (series often up to 58.2 µM), usual class: inhibitors; 0.2% of 360,000 active; AID 720542; further: nearly all actives have a fitted effect of over 45% in size
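AMA1 (3D7) with his tag at 25 nM final met compounds first, then biotinylated RON2 peptide at 25 nM; detection used donor plus acceptor beads, 10 µg/mL apiece, read by AlphaScreen after 30 min at room temperature.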
SARS PLpro yeast = blocks SARS-CoV papain-like protease in a yeast assay | 0.19% of 330,000 active | Potency, µM (series often up to 32.9 µM), hits mostly activators | S. cerevisiae expressing SARS-CoV PLpro, growth rescue; calls by dose curve; further: nearly all actives have a fitted effect of over 55% in size
A number is an active result; . = inactive; ? = inconclusive; / = no result shown; ! = not active in a repeat; [ ] = remark or other dose. Only some compounds are listed: those with a hit (about 12% of all), similar ones and a draw of the others. Unless noted, the call rests on the fitted dose curve; in most records, active means well fitted curve in the direction sought with a large enough effect; inconclusive means small, poorly fitted or top-dose-only effect, or another doubt; inactive means no such curve, though single readings can be large; an effect the other way counts as inactive or inconclusive.

SMILES | Pf growth 96h | NS1 inh | Pf growth 48h | HCV inh | AMA1 RON2 block | SARS PLpro yeast
O=[N+]([O-])c1cccc(C=NN2CCCCCC2)c1 | / | / | / | ? | 18µM | /
O=C1C=C2C=CC3C[C@@]2(O1)C1CCCCN31 (some centres undefined) | 2.69µM | / | 12µM | / | / | /
O=[N+]([O-])c1cc2c(cc1/C=N/Nc1nc(N3CCCC3)nc(N3CCCC3)n1)OCO2 | . | ? | . | ? | . | .
O=C(Nc1ccccn1)c1cc(-c2cccnc2)nc2ccc(Br)cc12 | . | . | 3.7µM | . | . | .
CC(C(=O)N1CCCCC1)N1C(=O)c2ccccc2C1=O (centres undefined) | / | . | . | . | . | .
COC(=O)C1=NN(c2ccccc2)C2(S1)SC(C(C)=O)=C(C)N2c1ccccc1 (centres undefined) | . | . | ? | . | ? | .
CCC(=O)NC(c1ccco1)c1cc(Cl)c2ccccc2c1O (centres undefined) | ? | / | . | / | / | .
CS(=O)(=O)N(CC(=O)NCCSC1CCCCC1)c1ccc2c(c1)OCO2 | . | . | 5.2µM | . | . | .
Cc1ccccc1Nc1nc(N)nc(CCl)n1 | 5.2µM | . | ? | 1.3µM | . | .
C=CCN(CC=C)Cc1nc(N)nc(Nc2ccccc2C)n1 | 9.3µM | / | ? | . | . | .
COP(=O)(OC)OC(C(=O)c1ccccc1)c1ccccc1 (centres undefined) | / | / | / | / | . | /
CCC/C(O)=C1\C(=O)CCCC1=NCCc1c(C)[nH]c2ccc(OC)cc12 | . | / | . | . | . | .
O=C1NC(=O)C(CCc2ccncc2)(Cc2cccc(Cl)c2Cl)C(=O)N1c1ccc(Br)cc1 (centres undefined) | 5.2µM | . | ? | . | . | .
CNc1nc(N)c([N+](=O)[O-])c(Nc2cccc(Cl)c2)n1 | . | . | . | 8.9µM | . | .
Cc1ccc(C(=O)N(c2ccccc2)C2CC(C)N(C(=O)c3ccco3)c3ccccc32)cc1 (centres undefined) | / | . | 10µM | 11µM | . | .
Cc1ccc(-c2csc3ncnc(N4CCN(C(=O)c5ccccc5)CC4)c23)cc1 | / | . | 8.3µM | ? | . | .
Cc1ccc([N+](=O)[O-])cc1NC(=O)c1ccccc1 | 2.1µM | / | . | . | . | .
CC(NC(=O)[C@H](C)N1C(=O)N2CCc3c([nH]c4ccccc34)[C@@]2(C)C1=O)c1ccccc1 (some centres undefined) | . | . | ? | ? | ? | .
Cc1cc2cc(CCNC(=O)CCc3ccccc3)c(=O)[nH]c2cc1C | ? | . | ? | . | . | .
O=C(Nc1cccc(Cl)c1)Nc1cnccn1 | . | . | ? | . | . | .
O=[N+]([O-])c1ccc(/C=N/Nc2nc(N3CCCCCC3)nc(N3CCCCCC3)n2)o1 | ? | . | 5.2µM | ? | . | .
CN(C)CCCN(C(=O)c1ccc(S(=O)(=O)N(C)C)cc1)c1nc2ccc(F)cc2s1 | . | / | . | . | . | .
O=C(O)CCCC(=O)OCCc1cc2ccccc2c(=O)o1 | / | / | / | . | . | .
Cc1[nH]n2c(=O)c3c(nc2c1-c1ccccc1)CCCC3 | . | . | ? | . | . | .
Cc1ccc(S(=O)(=O)N2CCCCC2)cc1NC(=O)COC(=O)c1ccccc1F | . | ? | . | . | . | .
SMILES | Pf growth 96h | NS1 inh | Pf growth 48h | HCV inh | AMA1 RON2 block | SARS PLpro yeast
COc1ccc(C2C3=C(CC(C)(C)CC3=O)Oc3ncn(CCCn4ccnc4)c(=N)c32)cc1 (centres undefined) | 5.2µM | . | 9.3µM | . | . | .
Oc1ccc(CNc2cccc(F)c2F)c2cccnc12 | ? | / | 10µM | / | / | .
Cn1c(O)c(C(=NCCc2c[nH]c3ccccc23)c2ccccc2)c(=O)n(C)c1=O | ? | . | 9.3µM | . | . | .
Cc1ccc(CSCc2ccc(C(=O)NC3CCCC3)o2)cc1 | . | / | ? | ? | . | .
COC(=O)c1cc(NC(=O)c2ccc(-c3ccccc3)cc2)ccc1Cl | . | . | . | 10µM | . | .
Cc1ccc(NC(=S)NC(NC(=O)c2ccco2)C(Cl)(Cl)Cl)cc1 (centres undefined) | / | . | 4.7µM | ? | . | .
Cc1ccccc1OCC(=O)N/N=C1\CC(=O)CC(C)(C)C1 | . | . | . | . | . | .
CCOC(=O)C1=C(N)n2c(s/c(=C\c3ccco3)c2=O)=C(C(=O)OCC)C1c1ccco1 (centres undefined) | / | ? | ? | ? | . | .
COc1ccc2oc(=O)cc(-c3cc4cccc(OC)c4o3)c2c1 | . | . | . | . | . | .
CCOC(=O)CCCCCN1C(=O)c2cccc3cccc(c23)C1=O | 6.6µM | . | . | . | . | .
Oc1ccc(CNc2ccc(C(F)(F)F)cc2Cl)c2cccnc12 | 3.3µM | / | 1.7µM | / | / | .
O=C(Cc1ccccc1)Nc1ccc(NC(=O)c2ccco2)cc1Cl | 9.3µM | ? | . | . | . | .
CCCC(=O)NC(c1ccco1)c1cc(Cl)c2cccnc2c1O (centres undefined) | / | . | 12µM | 11µM | . | .
CC1(c2nnc(Cc3ccccc3)o2)CC(c2ccccc2[N+](=O)[O-])=NO1 (centres undefined) | . | / | . | . | . | .
COc1ccc(-c2csc(C(C)(O)c3cccc(F)c3)n2)cc1 (centres undefined) | / | / | / | / | . | /
Cc1cc(C)c(C(=O)N2CCC(N3CCC(C(=O)NC(C)C)CC3)CC2)o1 | 11.7µM | . | ? | . | . | .
c1cncc(CNc2ncnc3sc4c(c23)CCCC4)c1 | . | / | . | ? | . | .
O=C(CCl)N1CCN2C(=O)c3ccccc3C12c1ccc(Cl)cc1 (centres undefined) | ? | . | . | . | . | .
Cc1cccc(-c2cc(C(=O)Nc3ccncc3)c3ccccc3n2)c1 | 2.3µM | . | 1µM | . | . | .
O=c1[nH]c(=S)[nH]cc1Oc1ccc(Cl)cc1Cl | . | . | . | . | . | .
CC(=O)Nc1ccc(NC(=O)C(C)OC(=O)c2ccc(C)s2)cc1 (centres undefined) | . | . | . | . | . | .
Cc1ccc(/C=N/Nc2nc(C)cc(C)n2)cc1 | . | . | . | . | . | .
COc1cccc(C(=O)N2CCN(Cc3ccc(OC)cc3OC)CC2)c1 | . | . | . | . | ? | .
CCN(C[C@H]1N[C@@](Cc2ccccc2)(C(=O)OC)[C@H]2C(=O)N(Cc3ccccc3)C(=O)[C@@H]12)C(=O)Nc1ccc(C(F)(F)F)cc1 | / | / | / | 13µM | . | .
CCOC(C(=O)OCCC[N+](C)(CC)CC)(c1ccccc1)c1ccccc1 | / | . | 2.1µM | . | . | .
SMILES | Pf growth 96h | NS1 inh | Pf growth 48h | HCV inh | AMA1 RON2 block | SARS PLpro yeast
CC(C)OCCCn1c(SCC(=O)Nc2ccccc2C(F)(F)F)nc2nccnc2c1=O | . | . | . | . | . | .
Cc1cccc(NCC(=O)N/N=C/c2cccc(Br)c2)c1 | . | / | . | . | . | .
Cc1ccc(C(=O)N2CCN(c3ncnc4c(-c5ccccc5)nsc34)CC2)cc1 | 1.5µM | . | . | / | / | .
COc1cccc(C(=O)C2CN(C)CC2c2ccc(Cl)cc2)c1 (centres undefined) | ? | . | ? | . | . | .
Cc1ccc(-n2c(C)c(C)c3c(NCCO)ncnc32)cc1 | . | . | . | . | . | .
CCOc1cccc(/C=N/Nc2nc(N3CCCC3)nc(N3CCCC3)n2)c1O | . | . | 0.83µM | ? | . | .
